In the supplement of paper PMC9588786:
± gives the standard deviation of the averaged measurements.

The molecules below were run on HT-1080 (assay: relative cell viability with RSL3 co-treatment (fraction of control); higher = stronger protection from RSL3-induced ferroptosis (higher viability)). Details: 10 µM.
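Also: viability read as CCK-8 absorbance at 450 nm in cells co-exposed to the GPX4 inhibitor RSL3, relative to a 0.01% DMSO vehicle control.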

Which relative cell viability does the source give for CO[C@@H](C(=O)N1Cc2[nH]nc(NC(=O)c3ccc(N4CCN(C)CC4)cc3)c2C1)c1ccccc1 here?
The relative cell viability was 0.507 ± 0.1.

Which relative cell viability does the source give for COc1cc(Nc2ncc(F)c(Nc3ccc4c(n3)NC(=O)C(C)(C)O4)n2)cc(OC)c1OC [R406 (free base)] here?
The relative cell viability was 0.79 ± 0.02.

How did the relative cell viability turn out when CN(C[C@@H]1COCCO1)S(=O)(=O)Nc1ccc2ccc3ncc(-c4cnn(C)c4)cc3c(=O)c2c1 was run?
Its relative cell viability is 0.657 ± 0.25.

How did the relative cell viability turn out when OCCn1cc(-c2ccc3c(c2)CC/C3=N\O)c(-c2ccncc2)n1 was run?
The relative cell viability was 0.687 ± 0.13.

Which relative cell viability does the source give for Cc1cc(C(C)Nc2ccccc2)c2nc(N3CCOCC3)cc(=O)n2c1 (centres undefined) here?
Its relative cell viability is 0.627 ± 0.059.

O=c1c(-c2ccc(O)cc2)coc2cc(O)cc(O)c12 [Genistein] was tested. Which relative cell viability did it give?
Its relative cell viability is 0.76 ± 0.07.

How did the relative cell viability turn out when CS(=O)(=O)N1CCc2c(-c3cnc(N)nc3)nc(N3CCOCC3)nc21 was run?
The relative cell viability was 0.85 ± 0.061.

Which relative cell viability does the source give for Cn1cnc2c(F)c(Nc3ccc(Br)cc3Cl)c(C(=O)NOCCO)cc21 [Selumetinib (AZD6244)] here?
The relative cell viability was 0.807 ± 0.015.

Which relative cell viability does the source give for COc1cc(-c2cc(-c3ccc(N4CCNCC4)cc3)cnc2C)cc(OC)c1OC here?
The relative cell viability was 0.74 ± 0.075.

With COc1ccc(S(=O)(=O)N(C(C)=O)c2ccccc2/C=C/c2cc[n+]([O-])cc2)cc1 as the molecule, how does the relative cell viability read?
The relative cell viability was 0.633 ± 0.015.

With COc1ncc(-c2cc(-c3ncc(CN4C[C@@H](C)O[C@@H](C)C4)o3)c3cn[nH]c3c2)cc1NS(C)(=O)=O as the molecule, how does the relative cell viability read?
Its relative cell viability is 0.563 ± 0.051.

Which relative cell viability does the source give for CNC(=O)c1cccc(-c2ccc3c(N4CCOC[C@@H]4C)nc(N4CCOC[C@@H]4C)nc3n2)c1 [Vistusertib (AZD2014)] here?
The relative cell viability was 0.52 ± 0.18.

With Cc1cc(Nc2nc(N[C@@H](C)c3ncc(F)cn3)ncc2Cl)[nH]n1 as the molecule, how does the relative cell viability read?
Its relative cell viability is 0.597 ± 0.12.

For CN(C)Cc1cccc(N/C(=C2\C(=O)Nc3cc(C(N)=O)ccc32)c2ccccc2)c1, which relative cell viability is on record?
The relative cell viability was 0.627 ± 0.045.
